Hits are enriched below; roughly 2.7% of the tested compounds scored in any of these assays.
FAS-TE inh = FAS thioesterase (human) inhibition | 360,000 compounds, 0.67% hits | P49327 | inhibition, % at 15 µM | recombinant FAS-TE, OMFH fluorogenic substrate, fluorescence endpoint;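 active = compounds whose normalised, plate-corrected inhibition of enzyme fluorescence in the single-dose primary screen is 50% or more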
Target sequence (P49327 whole entry, looked up): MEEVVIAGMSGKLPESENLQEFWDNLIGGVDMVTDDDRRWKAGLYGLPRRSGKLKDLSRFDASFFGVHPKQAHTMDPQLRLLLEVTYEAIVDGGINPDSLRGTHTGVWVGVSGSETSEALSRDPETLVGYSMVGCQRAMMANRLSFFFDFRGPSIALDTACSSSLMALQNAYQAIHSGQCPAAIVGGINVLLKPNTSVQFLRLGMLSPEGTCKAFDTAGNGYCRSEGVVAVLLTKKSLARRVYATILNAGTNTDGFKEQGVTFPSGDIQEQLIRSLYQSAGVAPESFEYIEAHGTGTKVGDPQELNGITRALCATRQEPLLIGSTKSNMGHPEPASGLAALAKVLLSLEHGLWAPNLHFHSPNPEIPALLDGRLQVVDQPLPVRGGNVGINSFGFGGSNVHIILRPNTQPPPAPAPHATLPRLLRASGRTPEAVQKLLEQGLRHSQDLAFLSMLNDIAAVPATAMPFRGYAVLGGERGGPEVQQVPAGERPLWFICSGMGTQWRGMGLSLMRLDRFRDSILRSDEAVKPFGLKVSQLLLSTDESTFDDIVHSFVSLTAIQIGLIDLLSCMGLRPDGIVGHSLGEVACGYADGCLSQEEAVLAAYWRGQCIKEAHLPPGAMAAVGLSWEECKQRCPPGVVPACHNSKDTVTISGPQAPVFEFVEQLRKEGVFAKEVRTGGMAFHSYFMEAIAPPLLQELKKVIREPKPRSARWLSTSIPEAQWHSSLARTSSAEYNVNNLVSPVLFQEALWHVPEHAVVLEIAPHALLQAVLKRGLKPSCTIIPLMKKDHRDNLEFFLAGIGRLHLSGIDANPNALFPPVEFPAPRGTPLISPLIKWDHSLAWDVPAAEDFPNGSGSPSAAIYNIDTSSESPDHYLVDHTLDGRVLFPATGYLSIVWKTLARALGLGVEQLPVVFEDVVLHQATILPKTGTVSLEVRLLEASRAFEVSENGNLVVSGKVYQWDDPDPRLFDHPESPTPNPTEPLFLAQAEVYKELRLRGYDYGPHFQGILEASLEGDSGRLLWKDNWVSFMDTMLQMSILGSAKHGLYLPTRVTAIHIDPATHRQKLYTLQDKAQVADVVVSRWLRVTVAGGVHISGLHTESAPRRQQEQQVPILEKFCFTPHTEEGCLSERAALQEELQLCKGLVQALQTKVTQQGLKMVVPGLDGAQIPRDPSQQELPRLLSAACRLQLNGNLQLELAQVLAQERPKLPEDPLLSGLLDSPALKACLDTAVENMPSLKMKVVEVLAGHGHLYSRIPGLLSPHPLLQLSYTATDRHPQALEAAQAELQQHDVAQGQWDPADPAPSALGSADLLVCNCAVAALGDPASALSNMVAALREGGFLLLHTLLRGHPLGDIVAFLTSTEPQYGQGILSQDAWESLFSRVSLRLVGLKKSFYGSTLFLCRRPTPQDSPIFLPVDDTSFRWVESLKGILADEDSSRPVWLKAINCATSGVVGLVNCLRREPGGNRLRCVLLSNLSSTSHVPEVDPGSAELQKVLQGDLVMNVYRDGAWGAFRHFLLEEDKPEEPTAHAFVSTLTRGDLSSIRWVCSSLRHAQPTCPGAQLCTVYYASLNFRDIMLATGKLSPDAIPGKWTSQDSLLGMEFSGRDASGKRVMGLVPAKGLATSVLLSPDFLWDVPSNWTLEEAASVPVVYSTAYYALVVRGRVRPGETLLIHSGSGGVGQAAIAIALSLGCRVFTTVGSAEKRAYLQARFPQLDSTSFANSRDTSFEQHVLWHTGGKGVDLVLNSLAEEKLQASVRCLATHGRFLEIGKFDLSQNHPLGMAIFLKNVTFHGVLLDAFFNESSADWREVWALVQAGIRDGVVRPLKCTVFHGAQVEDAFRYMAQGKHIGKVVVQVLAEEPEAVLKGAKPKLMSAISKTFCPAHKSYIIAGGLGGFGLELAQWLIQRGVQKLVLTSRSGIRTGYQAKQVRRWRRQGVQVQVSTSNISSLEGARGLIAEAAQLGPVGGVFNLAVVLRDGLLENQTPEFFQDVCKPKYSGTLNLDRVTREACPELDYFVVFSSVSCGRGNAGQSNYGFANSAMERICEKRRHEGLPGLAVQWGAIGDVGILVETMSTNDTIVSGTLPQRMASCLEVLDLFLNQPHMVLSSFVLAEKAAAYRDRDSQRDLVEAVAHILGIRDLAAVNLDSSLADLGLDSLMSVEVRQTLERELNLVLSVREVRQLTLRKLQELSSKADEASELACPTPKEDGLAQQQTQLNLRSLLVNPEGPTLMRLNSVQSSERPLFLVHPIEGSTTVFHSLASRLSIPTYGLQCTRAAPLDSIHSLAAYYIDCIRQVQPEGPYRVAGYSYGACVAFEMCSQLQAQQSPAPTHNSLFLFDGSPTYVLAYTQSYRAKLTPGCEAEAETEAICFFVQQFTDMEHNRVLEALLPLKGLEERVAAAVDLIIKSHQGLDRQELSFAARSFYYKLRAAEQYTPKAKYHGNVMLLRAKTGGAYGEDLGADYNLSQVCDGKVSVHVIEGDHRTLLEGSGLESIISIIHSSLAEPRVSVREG
PfGluPho inh = PfG6PD (Plasmodium falciparum) enzyme inhibition. AID 504690. PfGluPho enzyme, NADPH resazurin-diaphorase fluorescence. 350,000 compounds, 0.78% hits. inhibition, % at 20 µM;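 active = inhibition reaching at least a set limit at 20 µM in the primary screen, cut at about 59% in these data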
Neddyl block = inhibitors of human cullin neddylation; 360,000 compounds, 0.58% hits; AID 651699; calls only at 25 µM; TR-FRET cullin neddylation, biochemical; P61081+Q13564; in the data active = inhibition above about 36%
proKLK7 act = activates the human kallikrein-7 zymogen; P49862; purified proKLK7, EDANS-DABCYL substrate fluorescence; 100% is mature enzyme control, 0% vehicle; activation, % at 7 µM; 370,000 compounds, 0.9% hits; AID 652039;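 active = activation above the mean of all tested compounds plus 3 SD, computed per campaign excluding outliers beyond control limits, cut at about 13% in these data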
proKLK7 act conf = confirmation of human kallikrein-7 zymogen activators. shares compounds with proKLK7 act. purified proKLK7, EDANS-DABCYL substrate fluorescence; scaled: vehicle 0, mature enzyme 100. activation, % at 7 µM. 3,200 compounds, 68% hits. AID 686949;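 active = activation, as change over the incubation, above the mean of all tested compounds plus 3 SD, cut at about 13% in these data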
EDANS-DABCYL int = optically interferes with EDANS-DABCYL signal, flagging KLK7 hits. shares compounds with proKLK7 act. EDANS-DABCYL substrate fluorescence interference, no enzyme, 4 h; solvent 0%, active enzyme control 100%. activation, % at 7 µM. 3,200 compounds, 80% hits. AID 686952;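 active = activation above the all-compound mean plus 3 SD, ignoring values outside control-based bounds, cut at about 4.8% in these data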;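 also: value is the 4 h activation minus the activation read at time zero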
K7 EDANS ctr = optically interferes with EDANS-DABCYL fluorescence, kallikrein-7 activator counter-screen. shares compounds with proKLK7 act. EDANS-DABCYL peptide fluorescence interference, no enzyme. EC50, µM. 250 compounds, 20% hits. AID 720493;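 active = compounds that raise the fluorescence signal in this interference counterscreen, with EC50 at or below 10 µM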;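 also: intact quenched peptide substrate alone read at 355 nm excitation and 520 nm emission; signal is fluorescence gain from T0 to T4 after four hours at room temperature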
A number is an active result; - = inactive; . = no result given.

SMILES	FAS-TE inh	PfGluPho inh	Neddyl block	proKLK7 act	proKLK7 act conf	EDANS-DABCYL int	others
CC(C)N(CCC(=O)c1ccc2ccccc2c1)Cc1ccccc1	-	-	-	14	15	18
CCN(CC)C(=O)c1cc2c(=O)n3cccc(C)c3nc2s1	-	-	.	20.4	12.9	15.3
CCOC(=O)[C@]12CCCC=C1N(CCC1=CCCCC1)C(=O)[C@H](CC(=O)NCC13CC4CC(CC(C4)C1)C3)C2	.	.	-	-	.	.
COc1cc2c3nnc(-c4ccccc4)c-3cn(Cc3ccc(F)cc3)c2cc1OC	-	-	.	28	-	-
Nc1ccc2nc(-c3ccccc3)sc2c1	-	-	-	63	63	68
COCCn1c(=S)[nH]c2ccc(N(C)C)cc2c1=O	-	-	.	48.2	76.0	74.2
CCC(NC(=O)OC(C)(C)C)C(=O)Oc1ccc2c3c(c(=O)oc2c1)CCC3 (stereo unspecified)	-	-	.	107	664	670
O=C(N/N=C/c1c[nH]c2ccccc12)c1[nH]c2ccc(Br)cc2c1-c1ccccc1	-	-	.	84	-	-
O=C(Nc1c(-c2ccccc2)nc2ncccn12)c1ccc(F)cc1	.	.	.	14	-	11
Cc1ccccc1-c1ccc2c(c1)[C@@H]1C[C@H](N(C)CC3CCCCC3)[C@H]([C@H](C)O)CN1CC2	.	.	.	13	-	7.1
C#CCNC(=O)C[C@@H]1C(=O)N(CC=C)/C2=C/CCCCC[C@]21C(=O)OCC	.	.	.	-	.	.
Nc1ccc(-c2nc3c(ccc4ccccc43)[nH]2)cc1	-	-	.	54	74	74
O=C(O)c1cc(-c2cccc(Cl)c2)nc2nc(N3CCCCC3)sc12	-	-	-	26.1	30.9	31.0
COCCNc1cc(C)nc2c3c(C)cc(C)nc3nn12	-	-	.	81	70	63
CCOC(=O)CNc1c(-c2ccc(Cl)cc2)nc2cnccn12	-	-	.	64.6	77.0	80.3
COc1ccccc1Oc1c(C)oc2c(CN3CCOCC3)c(O)ccc2c1=O	-	-	.	189	42	49
O=C1NC(c2ccccc2Cl)Nc2ccccc21 (stereo unspecified)	-	-	.	19	47	50
O=C(Nc1ccc2c(c1)OCCO2)C1C(=O)Nc2ccccc2C(=O)N1C1CCCCC1 (stereo unspecified)	.	.	-	-	.	.
O=c1c2cc(N3CCOCC3)ccc2[nH]c(=S)n1Cc1ccccn1	-	-	.	79.6	20.6	19.7
CSc1nc(N2CCOCC2)nc2ccc(C)cc12	-	-	.	35	-	-
Cc1ccc(S(=O)(=O)NC(C(=O)Oc2ccc3c(C(F)(F)F)cc(=O)oc3c2)c2ccccc2)cc1 (stereo unspecified)	-	-	.	48	55	73
COC(=O)C1CN(Cc2cn(Cc3ccc(OC)cc3)nn2)CCS(=O)(=O)N1Cc1ccc(F)cc1 (stereo unspecified)	.	.	.	-	.	.
Cc1ccc(C)c(COC(=O)c2cc([N+](=O)[O-])ccc2N2CCOCC2)c1	-	-	-	-	.	.
COc1ccccc1Oc1coc2c(CN3CCOCC3)c(O)ccc2c1=O	-	-	.	193	68	80
CC(=O)N1CCN(CC(=O)Nc2ccccc2Sc2ccc(Cl)cc2)CC1	-	-	-	-	.	.
SMILES	FAS-TE inh	PfGluPho inh	Neddyl block	proKLK7 act	proKLK7 act conf	EDANS-DABCYL int	others
CC[C@H](C)[C@H](NC(=O)CNC(=O)COc1cc2c(c3oc(=O)cc(C)c13)CCC(C)(C)O2)C(=O)O	-	-	.	50	-	-
COC(=O)c1cccc(OCC(C)CN2CCC(C(O)(c3ccccc3)c3ccccc3)CC2)c1 (stereo unspecified)	.	.	.	-	.	.
CCCCCCCCN1C(=O)[C@H](CC(=O)NCCCC)C[C@@]2(C(=O)OC)CC(C)(C)CC=C12	.	.	-	-	.	.
CC(C)CN(Cc1c(O)ccc2c3c(c(=O)oc12)CCC3)CC(C)C	-	-	.	-	.	.
Cc1ccc(NC(=O)C2CCCN2S(=O)(=O)c2cccnc2)cc1C (stereo unspecified)	.	.	.	-	.	.
CC(=O)C1(C(=O)NC2CCCC2)CC(c2ccccn2)=NO1 (stereo unspecified)	.	.	.	-	.	.
CC(=O)OC12CCCN(C1)/C(=C/c1cccc(N(C)C)c1)C2 (stereo unspecified)	.	.	.	-	.	.
O=C(CN1C(=O)CCSc2ccccc21)Nc1ccc(F)cc1F	.	.	.	-	.	.
Cc1ccsc1C(=O)OCC(=O)NC1CCCCC1	-	-	-	-	.	.
NC(=O)c1cc(N)ccc1N1CCCC1	-	-	-	-	.	.
Cc1ccccc1CN1CCCCC(NC(=O)Nc2cccc(F)c2)C1=O (stereo unspecified)	.	.	.	-	.	.
CCOc1ccc(-n2c(SCC(=O)Nc3ccc(S(=O)(=O)Nc4cc(C)nc(C)n4)cc3)nnc2-c2ccc(OC)cc2)cc1	.	.	.	-	.	.
CCOc1ccc(CCNC(=O)c2cc3ccsc3n2C)cc1OC	.	.	.	-	.	.
COc1ccccc1-c1c(C)oc2c(CN3CCN(CCO)CC3)c(O)ccc2c1=O	-	-	.	72.5	68.3	74.8
CC(C)(C)NC(=O)Nc1ccc2nccnc2c1	-	-	.	64.2	69.5	77.3
CC[C@@H]1C(c2ccccc2)=NN(c2ccc(Br)cc2)[C@H]1C(=O)N1CCOC1=O	-	-	.	28	-	-
COc1cccc(Oc2c(C)oc3c(CN4CCCC4)c(O)ccc3c2=O)c1	-	-	.	75	74	78
CCCc1cc(=O)oc2c3c(cc(OCC(=O)N4CCC(C(=O)O)CC4)c12)OC(C)(C)CC3	-	.	.	65	77	76
CC(=O)CC[C@H]1CC[C@]2(CCCN(C(=O)c3ccco3)C2)O1	.	.	.	-	.	.
Cc1cc(C(=O)O[C@@H]2CCC[C@@]3(C(=O)N(Cc4ccccc4)c4ccccc43)[C@H]2NC(=O)CCc2ccccc2)no1	.	.	.	-	.	.
O=[N+]([O-])c1ccc(/C=C/c2ccncc2)cc1	-	-	-	-	.	.
CN1CCN(CCCNC(=O)c2ccc3c(c2)N(Cc2ccccc2)CCS3)CC1	-	-	-	15	-	-
COC(=O)c1ccc(C(=O)OC)c(NS(C)(=O)=O)c1	-	-	-	28.0	21.4	20.6
O=C(c1ccccc1I)N1CCC(Oc2cccnc2)CC1	.	.	.	-	.	.
COC(=O)C1=CN(C)C=C(C(=O)OC)C1c1ccsc1	-	-	.	33	16	24
